Data taken from PubChem BioAssay (EPA / NIEHS).
Activity calls are given as the source filed them. How the source made its calls: active means hit-call score of the fitted dose curve at least 0.9, where 1 is the maximum; inactive means score below 0.9.

Assay: CCTE_Shafer_MEA_dev_spike_duration_mean: CCTE's Neural Network Formation Assay for Mean Spike Duration, Shafer Lab (AID 2284051);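 further: mean network spike duration pooled as area under curve over DIV 5 to 12 recordings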;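 on AC50: potency for a decrease in mean network spike duration versus DMSO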
Method in brief: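 Spontaneous activity was recorded on days 5, 7, 9 and 12 from rat cortical cultures grown on microelectrode arrays and dosed continuously from day 0, with media and compound renewed after the DIV 5 and 9 recordings. Network-spike duration was collapsed by area under the curve.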

Compound | outcome | AC50
CC(=O)CC(c1ccccc1)c1c(O)c2ccccc2oc1=O (stereo not given) | inactive | –
OCC(O)CO | inactive | –
COC(=O)[C@H]1[C@H]2C[C@@H]3c4[nH]c5cc(OC)ccc5c4CCN3C[C@H]2C[C@@H](OC(=O)c2cc(OC)c(OC)c(OC)c2)[C@@H]1OC | – | 2710 nM (active)
O=C1NC(=O)C(c2ccccc2)(c2ccccc2)N1 | inactive | –
CN(C)CCCN1c2ccccc2Sc2ccc(Cl)cc21 | – | 3380 nM (active)

Assay: CCTE_Shafer_MEA_dev_network_spike_duration_std: CCTE's Neural Network Formation Assay for Standard Deviation of Network Spike Duration, Shafer Lab (AID 2284052);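 further: hits are decreases in network spike duration SD versus DMSO vehicle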
Method in brief: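 Network spike duration variability was collapsed across recordings on days 5, 7, 9 and 12 by trapezoidal area-under-curve and fitted downward against DMSO. Cultures were rat cortical neurons on PEI-coated MEA plates, dosed continuously from plating, refed with compound DIV 5/9.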

Compound | outcome | AC50
CC(=O)CC(c1ccccc1)c1c(O)c2ccccc2oc1=O (stereo not given) | inactive | –
OCC(O)CO | inactive | –
COC(=O)[C@H]1[C@H]2C[C@@H]3c4[nH]c5cc(OC)ccc5c4CCN3C[C@H]2C[C@@H](OC(=O)c2cc(OC)c(OC)c(OC)c2)[C@@H]1OC | – | 2180 nM (active)
O=C1NC(=O)C(c2ccccc2)(c2ccccc2)N1 | inactive | –
CN(C)CCCN1c2ccccc2Sc2ccc(Cl)cc21 | – | 2810 nM (active)
